# Assay outcomes: PubChem, National Center for Advancing Translational Sciences (NCATS)
# A selection: hits, their analogues and other compounds. The true share with any hit is near 7.5%.
# SMN2 splice up: qHTS Assay for Enhancers of SMN2 Splice Variant Expression | 210,000 tested, 2.8% active | Potency, µM (top dose mostly 46.1 µM), for inactives: at the highest dose activity change, positive = activation, actives largely listed as activators | HEK293 SMN2-luciferase splicing reporter, luminescence, 30-36 h; also: % of control where 0% means no effect; nearly all actives have a fitted effect of over 55% in size
#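 HEK293 cells carry an SMN2 […]–luciferase reporter in which exon 7 inclusion puts luciferase in frame. Cells were plated 10-12 h before compound addition, then incubated 30-36 h at 37C. ONE-Glo luminescence was read; sodium butyrate at 4.5 mM final served as control.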
# ELG1 genotox: qHTS screen for small molecules that induce genotoxicity in human embryonic kidney (HEK293T) cells expressing luciferase-tagged ELG1; HEK293T ELG1-luciferase reporter, luminescence, 16 h; Potency, µM (doses to about 46 µM), for inactives: at the top dose activity change, positive = activation, usual class: activators; 330,000 tested, 1.3% active; also: % of control where 0% means no effect; nearly all actives have a fitted effect of over 60% in size
#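 Cells (2,000/well) expressing the ELG1-luciferase fusion are dosed by pin tool and kept 16 hr at 37 °C, 5% CO2. Signal comes from ONE-Glo luciferase reagent after 30 min at room temperature.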
# NPC1 promoter act: qHTS Assay for NPC1 Promoter Activators. Huh7 NPC1 promoter luciferase reporter, 24 h. AID 485313, 2010. Potency, µM (titrated, usually from 9.22 µM), without a hit: at the top dose activation, most hits filed as activators. 320,000 tested, 2.4% active; also: % of control where 0% means no effect; nearly all actives have a fitted effect of over 60% in size
#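 Quantitative HTS used a cell-based reporter: Huh7 cells stably bearing the NPC1 promoter upstream of luciferase were treated with compounds for 24 h, and promoter activation was read as luminescence.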
# KinaseGlo FLuc: Counterscreen for Luciferase (Kinase-Glo TM) Inhibition; Luciferin 4-monooxygenase (Photuris pensylvanica), Q27757; Kinase-Glo luciferase, ATP luminescence, 8 min; Potency, µM (top dose mostly 38.3 µM), for inactives: at the highest dose activity change, negative = inhibition, actives largely listed as inhibitors; 200,000 tested, 0.28% active; AID 1379, 2008; also: % is scaled to controls: 0 for no effect and ±100 for the full control effect; nearly all actives have a fitted effect of over 60% in size
#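 Compound is pinned into ATP-containing buffer (10 uM ATP, imidazole pH 7.2, 7 mM MgCl2). Kinase-Glo luciferase reagent is then added. Light output is recorded following an 8-min room-temperature incubation.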
# FLuc counter: qHTS profiling assay for firefly luciferase inhibitor/activator using purifed enzyme and Km concentrations of substrates (counterscreen for miR-21 project); AID 588342, 2011; 360,000 tested, 6.9% active; purified FLuc, Km substrates, luminescence inhibition; Potency, µM (titrated, usually from 57.5 µM), without a hit: top-dose activity change, negative = inhibition, hits mostly inhibitors;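 also: plate controls were vehicle for no effect and reference inhibitor for full effect; nearly all actives have a fitted effect of over 55% in size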
# Target sequence (P08659 whole entry, looked up): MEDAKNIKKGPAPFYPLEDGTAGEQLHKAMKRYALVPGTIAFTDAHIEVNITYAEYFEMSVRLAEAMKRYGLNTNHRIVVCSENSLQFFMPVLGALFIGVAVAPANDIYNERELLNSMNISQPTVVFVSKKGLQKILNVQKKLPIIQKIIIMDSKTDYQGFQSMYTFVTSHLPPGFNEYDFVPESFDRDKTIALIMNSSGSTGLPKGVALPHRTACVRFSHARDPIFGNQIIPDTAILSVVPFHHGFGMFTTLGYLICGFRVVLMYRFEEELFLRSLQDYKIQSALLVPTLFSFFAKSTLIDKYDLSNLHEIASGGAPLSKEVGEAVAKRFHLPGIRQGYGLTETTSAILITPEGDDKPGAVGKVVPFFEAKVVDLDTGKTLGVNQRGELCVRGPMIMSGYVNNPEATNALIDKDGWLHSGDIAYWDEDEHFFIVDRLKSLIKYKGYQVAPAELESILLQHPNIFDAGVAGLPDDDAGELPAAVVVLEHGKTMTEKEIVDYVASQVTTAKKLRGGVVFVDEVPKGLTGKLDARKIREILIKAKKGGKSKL
#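 Purified P. pyralis luciferase (10nM final) with 10uM D-luciferin and 10uM ATP (Km levels) in 50mM Tris acetate pH 7.5, 10mM Mg acetate, 0.01% Tween-20, 0.05% BSA; qHTS 6-point titration, ~60 µM downward; luminescence read.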
# Rab9 promoter act: qHTS Assay for Rab9 Promoter Activators; Huh7 Rab9 promoter-luciferase reporter, luminescence, 24 h; 320,000 tested, 2.8% active; Potency, µM (titrated, usually from 9.22 µM), without a hit: top-dose activation, negative = inhibition, actives largely listed as activators; AID 485297, 2010; also: % of control where 0% means no effect; nearly all actives have a fitted effect of over 60% in size
#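 Huh7 cells stably carrying Rab9 promoter–luciferase reporter, plated 1500 cells/well, compound added after 2 h and incubated 24 h at 37 °C; luciferase luminescence then read after 10 min with detection reagent.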
# * hit, by the source's call; u = inconclusive; x = not tested or not shown; [ ] = another dose, or the depositor's remark. Calls follow the shape of the dose curve; as a rule, active = well fitted curve in the direction sought with a large enough effect; inconclusive = small, poorly fitted or top-dose-only effect, or another doubt; inactive = no such curve, though single readings can be large; an effect the other way counts as inactive or inconclusive. Potency is read from the fitted curve at half-maximal effect.
SMILES,SMN2 splice up,ELG1 genotox,NPC1 promoter act,KinaseGlo FLuc,FLuc counter,Rab9 promoter act
Cc1nc(NC(=O)/C=C/c2ccc(F)cc2)sc1C(=O)N(C)C,26.6%,7.3%,0.5%,2.1%,16.9µM*,-5.2%
O=C(NCC1CCCO1)c1cc(-c2ccc(Cl)cc2Cl)on1 (stereo unspecified),25.1µM*,u,3.55µM*,-6.4%,3.38µM*,2.82µM*
C=CCn1c(SCC(=O)NCC2CCCO2)nnc1-c1ccncc1 (stereo unspecified),x,-0.1%,1.2%,x,6.5%,-5.0%
COc1cc(/C=C2\N=C3CCCCCN3C2=O)ccc1O,u,u,1.7%,-8.0%,16.9µM*,15.8%
Cc1c(C(=O)NCc2ccco2)oc2ccc(Br)cc12,x,-0.6%,18.8%,x,u,16.5%
O=C(NC(=S)NCC1CCCO1)c1ccc(Cl)cc1Cl (stereo unspecified),17.3%,6.8%,2.8%,-2.2%,-3.8%,1.3%
O=C(Nc1ccccc1)Nc1cccc2ccccc12,x,-0.3%,11.2%,x,u,19.1%
COC(=O)c1ccc(COc2ccc(C)cc2[N+](=O)[O-])o1,x,-6.9%,u,x,19µM*,u
CCN(C(=O)COC(=O)c1cccnc1Nc1ccccc1F)C1CCS(=O)(=O)C1 (stereo unspecified),u,8.8%,u,10µM*,u,u
CN1CCN(C(=O)CCN2C(=O)c3ccccc3C2=O)CC1,x,1.3%,-0.7%,-1.3%,-2.0%,-3.1%
CCOC(=O)c1ccc2c(c1)nc(-c1ccc(F)cc1)c1nccn12,7.4%,-4.9%,0.9%,1.4%,5.1%,-0.8%
O=C(COc1ccc2ccccc2c1Br)Nc1ncn[nH]1,-0.6%,u,5.8%,10.6%,13.5µM*,13.1%
O=C(N/N=C/c1ccc(O)cc1)c1cc(C23CC4CC(CC(C4)C2)C3)[nH]n1,x,4.1%,-2.1%,x,13.5µM*,10.4%
COc1cc(/C=N/NC(=O)C2=NNC(=O)C2C)ccc1O (stereo unspecified),x,-1.1%,3.0%,x,u,1.3%
CN(C)c1ccc(Nc2ccc([N+](=O)[O-])cn2)cc1,x,u,3.55µM*,x,u,u
Cc1cc(S(=O)(=O)C(CNC(=O)COc2ccc(Cl)cc2)c2cccs2)ccc1F (stereo unspecified),x,x,x,x,-10.1%,x
CC(=O)Nc1ccc(C(=O)COC(=O)c2cccs2)c(F)c1,x,u,2.82µM*,x,3.38µM*,3.55µM*
CCOC(=O)c1c(C)[nH]c(C(=O)CN(C)CC(=O)Nc2ccccc2Cl)c1C,x,-2.2%,-1.9%,x,x,-1.2%
Nc1nonc1-c1noc(-c2ccccc2Br)n1,u,u,13.3%,-3.3%,16.9µM*,4.7%
CC(=O)c1cccc(Nc2cc(C)nc3nc(-c4ccccc4C)nn23)c1,2.5%,x,x,x,19µM*,x
CCCC(=O)NCCc1c2n(c3ccc(OC)cc13)CCCc1ccccc1-2,-19.1%,x,-5.9%[46.1 µM],-2.7%,x,-19.4%[46.1 µM]
CCC1=Nc2cc(C(=O)NC3CCC(C)CC3)ccc2Sc2ccc(C)cc21 (stereo unspecified),-12.9%,x,x,x,-9.4%,x
Cc1cc(C)c(NN=c2c(=O)c3ccccc3c2=O)c(C)c1,12.6µM*,u,2.82µM*,-4.1%,0.953µM*,1.78µM*
CCOC(=O)c1cc(=O)n2nc(-c3ccc(C)cc3)nc2s1,1.3%,0.1%,0.3%,-13.0%,3.01µM*,2.0%
CC(=O)Nc1ccc(CCc2nc3ccccc3[nH]2)cc1,x,7.3%,1.3%,x,-7.1%,18.3%
SMILES,SMN2 splice up,ELG1 genotox,NPC1 promoter act,KinaseGlo FLuc,FLuc counter,Rab9 promoter act
O=C(O)c1ccccc1-c1ccccc1C(=O)Nc1ccc2c(c1)CCC2,x,-0.8%,1.6%,x,-11.8%,0.3%
CN=c1scc(-c2ccc([N+](=O)[O-])cc2)n1/N=C/c1ccco1,x,u,u,-4.7%,u,0.398µM*
Cc1ccccc1C(=O)Nc1ccc(C(=O)N/N=C/c2ccccn2)cc1,x,0.0%,-3.3%,x,-3.7%,-0.1%
O=C(NCCNC(=O)c1ccco1)c1ccc(F)cc1,-2.8%,0.9%,0.3%,3.2%,-1.4%,8.5%
Cc1ccn2cc(C(=O)Nc3cccc(C(=O)NC4CC4)c3)nc2c1,x,-7.5%,u,x,1.35µM*,u
Cc1ccc(C2=N/C(=C\c3cccs3)C(=O)N2Nc2ccccc2)cc1,-1.4%,-2.0%,-0.2%,0.8%,-19.8%,14.9%
O=C(N=Nc1c(O)[nH]c2ccccc12)c1cccc(S(=O)(=O)Nc2ccccc2Cl)c1,0.8%,-3.3%,0.6%,-3.6%,21.3µM*,-1.9%
COC(=O)c1ccc(/C=N/Nc2nc3ccccc3[nH]2)cc1,u,20.6µM*,3.16µM*,-11.0%,8.49µM*,3.16µM*
Cc1ccc(-c2cc3nn(-c4ccccc4)c(N)c3c(=O)o2)cc1,-28.2%,-2.0%,25.4%,-2.2%,6.01µM*,u
CCc1ccc(NC(=O)c2cnn3ccccc23)cc1,1.78µM*,0.184µM*,0.316µM*,-18.4%,0.338µM*,0.112µM*
N[C@H](CCC(=O)N[C@H](CSN=O)C(=O)NCC(=O)O)C(=O)O,x,x,x,0.6%,x,x
Cc1ccc(S(=O)(=O)N2CCCCC2)cc1,x,-2.8%,-3.1%,x,-1.6%,1.0%
O=C(O)c1ccc(Cl)c(S(=O)(=O)Nc2ccccc2C(=O)Nc2ccc(Cl)cc2)c1,x,9.9%,14.3%,x,26.9µM*,15.7%
CCn1cc(Br)c(C(=O)Nc2ccc(F)c(Cl)c2)n1,10.6%,u,2.24µM*,-0.1%,16.9µM*,2.82µM*
Fc1ccc(Cc2cn3cc(-c4ccc(F)cc4)nc3s2)cc1,3.16µM*,x,x,x,0.301µM*,x
COc1ccc(NC(=O)CSc2nc(N)c(C(=O)Nc3ccc(N(C)C)cc3)s2)cc1,-17.1%,u,u,-6.8%,1.35µM*,3.16µM*
O=C(Nc1ccc2[nH]ncc2c1)c1ccc(F)cc1,x,u,2.82µM*,x,8.49µM*,2.24µM*
COc1ccccc1-c1nc2ccccc2nc1-c1ccccc1OC,1.3%,-1.5%,-2.1%,0.7%,0.8%,-11.4%
C=C1C=C(C(F)F)n2ncc(C(=O)Nc3ccc(C(C)CC)cc3)c2N1 (stereo unspecified),x,x,x,x,0.4%,x
Cc1ccc(-n2ncc3c(=O)n(CC(=O)N(C)C)cnc32)cc1C,x,14.8%,21.3%,x,u,29.6%
Cc1cccc(NC(=O)Cn2nnc3ccccc32)c1,2.2%,u,2.82µM*,-2.3%,u,2.82µM*
N/C(=N\OC(=O)COc1ccccc1)c1cccnc1,-10.7%,0.0%,-4.9%,1.2%,-0.9%,1.6%
CCOC(=O)c1ccc(-c2ccc3c(c2)CCC3)nc1C,x,3.66µM*,1.58µM*,x,1.51µM*,1µM*
Cc1cccc(-n2c(C)cc(C=C(C#N)C#N)c2C)c1,-15.2%,2.6%,-1.1%,0.8%,1.2%,-0.7%
Cc1cccc(Oc2ccc(NC(=O)c3ccccc3C(=O)O)cc2)c1,x,5.5%,2.1%,x,21.3µM*,-4.7%
